High-throughput results: PubChem, National Center for Advancing Translational Sciences (NCATS)
mTORC1 inh = mTORC1 pathway inhibition measured by phospho-rpS6 | Tsc2-/- p53-/- MEF, phospho-rpS6 immunofluorescence/PI, 24 h | Potency, µM (highest dose often 38.3 µM), inactives show top-dose activity change, negative = inhibition, hits mostly inhibitors | 0.78% of 44,000 active;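 also: potency is read from the fitted curve at half-maximal effect; plate controls were DMSO for no effect and rapamycin for full effect; nearly all actives have a fitted effect of over 50% in size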
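Readout is phospho-S6 Alexa 488 signal normalized to PI per well, reported as % active cells with thresholds set from rapamycin (7.5 nM) and DMSO controls. Cells: Tsc2-/-, p53-/- MEFs, 24 hrs compound at 37 C; PI cell number serves as viability.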
PMP22 txn prim = modulators of PMP22 gene transcription in S16 Schwann cells; S16 Pmp22-F2sN Schwann cells, FLuc/NLuc coincidence luminescence, 24 h; Potency, µM (series often up to 57.5 µM), without a hit: at the top dose activity change, negative = inhibition, most hits filed as inhibitors; 2% of 43,000 active; AID 1508649; active = clear falling dose curves in both reporters; inconclusive = both reporters move, but less clearly or upward; inactive = either reporter flat; the % is the NLuc reporter signal; also: potency is read from the fitted curve at half-maximal effect; % is scaled to controls: 0 for no effect and ±100 for the full control effect
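Luminescent read-out of sequential FLuc and NLuc signals from a reporter embedded in the Pmp22 3' UTR of S16 Schwann cells, taken after 24 h compound exposure at 37C; compounds reducing both signals score as inhibitors of expression.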
HTT promoter inh = inhibitors of huntingtin promoter activity. HEK293 HTT promoter firefly luciferase reporter, 24 h. Potency, µM (titrated, usually from 57.5 µM), inactives show at the top dose activity change, negative = inhibition, actives largely listed as inhibitors. 0.93% of 48,000 active. AID 1508623; also: potency is read from the fitted curve at half-maximal effect; nearly all actives have a fitted effect of over 50% in size
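Firefly luciferase signal from promoter-reporter HEK293 cells was scaled between vehicle (0%) and zero RLU (-100%). Compounds were tested at final concentrations of up to 57.5 uM over 24 h at 37 degrees C. PTC124 at 50 uM final served as control inhibitor.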
HTT-AS act = activators of huntingtin-antisense promoter activity; HEK293 HTT-AS promoter firefly luciferase reporter, 24 h; response scale: percent change from vehicle, -100% = no light; Potency, µM (highest dose often 57.5 µM), for the others: at the highest dose activity change, positive = activation, usual class: activators; 0.24% of 48,000 active; AID 1508624; also: potency is read from the fitted curve at half-maximal effect; nearly all actives have a fitted effect of over 55% in size
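HEK293 luciferase promoter-reporter cells (2,500/well) plated 24 h, then compounds added at up to 57.5 uM final for 24 h at 37 °C. Firefly luminescence by Dual-Glo, normalized to vehicle (0%) and zero RLU (-100%).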
S16 F2sN tox = toxic to S16 Pmp22-F2sN Schwann cells | S16 Pmp22-F2sN Schwann cells viability, CellTiter-Glo, 24 h | Potency, µM (doses to about 57.5 µM), for the others: top-dose activity change, negative = cytotoxicity, most hits filed as cytotoxic | 0.48% of 43,000 active | AID 1508642; also: potency is read from the fitted curve at half-maximal effect; % is scaled to controls: 0 for no effect and ±100 for the full control effect; nearly all actives have a fitted effect of over 65% in size
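CellTiter-Glo counter-screen, qHTS, 1536-well. Cells: S16(c9) Pmp22-F2sN, 500-1,000/well in DMEM + 10% FBS. Cpd 23 nL pin transfer, 24 h, 37C/5% CO2. Read: luminescence, CCD imager.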
OvCa metastasis = blocks SKOV3ip1 adhesion and invasion in omental model; SKOV3ip1-GFP adhesion/invasion on 3D omental model, fluorescence; Potency, µM (highest dose often 45.8 µM), for inactives: at the highest dose activity change, negative = inhibition, actives largely listed as inhibitors; 0.1% of 46,000 active;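 also: potency is read from the fitted curve at half-maximal effect; plate controls were DMSO wells for no effect and tomatine positive control wells for full effect; nearly all actives have a fitted effect of over 65% in size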
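A 3D layer of primary human omental fibroblasts, mesothelial cells, fibronectin and collagen I, grown 48 hr, received SKOV3ip1-GFP cells in serum-free medium plus compounds at 0.36-46 umol/L. After 2 hr RT and 16 hr 37 C, fixed adherent GFP cells were counted; normalized to DMSO and tomatine.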
NLuc saturating = NanoLuc enzyme inhibition artifact for PMP22 screen. shares compounds with PMP22 txn prim. Secreted NLuc enzyme (filtered S16 cell medium), Nano-Glo luminescence. Potency, µM (titrated, usually from 57.5 µM), for inactives: top-dose activity change, negative = inhibition, most hits filed as inhibitors. 4% of 690 active. AID 1508638; also: potency is read from the fitted curve at half-maximal effect; % is scaled to controls: 0 for no effect and ±100 for the full control effect
NLuc Km ctr = NanoLuc inhibition at Km substrate, PMP22 artifact check; shares compounds with PMP22 txn prim; secreted NLuc enzyme, coelenterazine luminescence, Km conditions; Potency, µM (highest dose often 57.5 µM), for inactives: at the top dose activity change, negative = inhibition, usual class: inhibitors; 5% of 690 active; also: potency is read from the fitted curve at half-maximal effect; % is scaled to controls: 0 for no effect and ±100 for the full control effect
FLuc ctr PMP22 = inhibits firefly luciferase, PMP22 counter-screen | shares compounds with PMP22 txn prim | Potency, µM (doses to about 57.5 µM), for the others: at the top dose activity, negative = inhibition, usual class: inhibitors | 690 tested, under 10 active | purified P. pyralis FLuc, luminescence, 10 min | AID 1508640; also: % of control where 0% means no effect
Target sequence (P08659 whole entry, looked up): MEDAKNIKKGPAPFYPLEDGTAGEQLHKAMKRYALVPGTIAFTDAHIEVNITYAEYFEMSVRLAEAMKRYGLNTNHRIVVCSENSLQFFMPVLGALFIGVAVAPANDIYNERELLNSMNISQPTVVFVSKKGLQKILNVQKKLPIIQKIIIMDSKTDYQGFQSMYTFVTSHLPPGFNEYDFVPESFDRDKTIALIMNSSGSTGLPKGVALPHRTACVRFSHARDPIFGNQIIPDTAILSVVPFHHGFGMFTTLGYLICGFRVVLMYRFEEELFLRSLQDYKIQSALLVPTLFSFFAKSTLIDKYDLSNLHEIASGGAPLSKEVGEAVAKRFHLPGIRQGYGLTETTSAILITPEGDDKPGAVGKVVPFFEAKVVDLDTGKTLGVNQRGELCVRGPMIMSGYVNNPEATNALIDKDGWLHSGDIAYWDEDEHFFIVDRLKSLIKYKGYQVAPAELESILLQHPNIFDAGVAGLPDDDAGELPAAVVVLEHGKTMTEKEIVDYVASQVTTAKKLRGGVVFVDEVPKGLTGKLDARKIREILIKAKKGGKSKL
S16 F2sN tox cnf = confirmation of cytotoxicity in S16 Pmp22-F2sN Schwann cells (luciferase reporters placed in the Pmp22 gene). Potency, µM (top dose mostly 57.5 µM), for the others: at the top dose activity change, negative = viability loss, usual class: cytotoxic. shares compounds with PMP22 txn prim. AID 1508641. 7% of 690 active. S16 Schwann cells viability, CellTiter-Glo ATP luminescence, 24 h; also: potency is read from the fitted curve at half-maximal effect; % is scaled to controls: 0 for no effect and ±100 for the full control effect
PMP22 txn cnf = confirmation of modulators of PMP22 gene transcription in S16 cells | AID 1508646 | Potency, µM (top dose mostly 57.5 µM), for inactives: at the highest dose activity change, negative = inhibition, usual class: inhibitors | 22% of 690 active | shares compounds with PMP22 txn prim | S16 Schwann cells Pmp22-F2sN, dual luciferase, 24 h; active = clear falling dose curves in both reporters; inconclusive = both reporters move, but less clearly or upward; inactive = either reporter flat; the % is the FLuc reporter signal; also: potency is read from the fitted curve at half-maximal effect
Numbers without * were called inactive; i = inactive; u = inconclusive; x = not tested or not shown. Hits are enriched below; roughly 3.6% of the tested compounds scored in any of these assays. Unless noted, calls follow the shape of the dose curve; as a rule, active = well fitted curve in the direction sought with a large enough effect; inconclusive = small, poorly fitted or top-dose-only effect, or another doubt; inactive = no such curve, though single readings can be large; an effect the other way counts as inactive or inconclusive.

SMILES	mTORC1 inh	PMP22 txn prim	HTT promoter inh	HTT-AS act	S16 F2sN tox	OvCa metastasis	others
CN1CCN(Cc2ccc(NC(=O)Nc3ccc(Oc4cc(NC(=O)C5CC5)ncn4)cc3)cc2C(F)(F)F)CC1	x	x	u	-31%	x	u
CCCCN(Cc1cc2ccccc2[nH]c1=O)C(=O)c1cccc(Cl)c1	4%	20µM*	u	-13%	0%	-9%	NLuc saturating=u;NLuc Km ctr=u;FLuc ctr PMP22=3%;S16 F2sN tox cnf=u;PMP22 txn cnf=-12%
Cn1nc(C(=O)NCc2ccc(Cl)cc2)c2c1-c1ccccc1S(=O)(=O)C2	9%	15µM*	u	-30%	u	-6%	NLuc saturating=-9%;NLuc Km ctr=-17%;FLuc ctr PMP22=0%;S16 F2sN tox cnf=2%;PMP22 txn cnf=u
CCNC(=O)Nc1ccc2ncc(Nc3ccc(C)cc3)nc2n1	x	x	12%	-1%	x	-4%
C[N+]1(C)[C@@H]2CC(OC(=O)[C@H](CO)c3ccccc3)C[C@H]1[C@H]1O[C@@H]12 (some centres not stated)	x	x	21%	14%	x	10%
CC(C)OCCCNC(=O)c1ccc(-n2c(-c3ccccc3)cc3c2CCCC3)cc1	0%	13µM*	4%	4%	-5%	i	NLuc saturating=-2%;NLuc Km ctr=-2%;FLuc ctr PMP22=4%;S16 F2sN tox cnf=5%;PMP22 txn cnf=u
Cc1oc(-c2ccc(Cl)cc2)nc1CN1CCCC(C(=O)NCCc2ccccc2)C1 (configuration not stated)	4%	19µM*	u	-33%	-13%	2%	NLuc saturating=-10%;NLuc Km ctr=-15%;FLuc ctr PMP22=-20%;S16 F2sN tox cnf=u;PMP22 txn cnf=-29%
O=S(=O)(c1cccc(Cl)c1)c1nnn2c1nc(NC1CCCCCC1)c1sccc12	-12%	10µM*	-14%	-17%	-6%	5%	NLuc saturating=0%;NLuc Km ctr=-3%;FLuc ctr PMP22=8%;S16 F2sN tox cnf=6%;PMP22 txn cnf=u
COc1ccc(N2CCN(C(=O)c3ccc4c(c3)N(Cc3ccc(F)cc3)C(=O)c3ccccc3S4=O)CC2)cc1 (configuration not stated)	-8%	u	u	-25%	15%	19%	NLuc saturating=0.15µM*;NLuc Km ctr=0.12µM*;FLuc ctr PMP22=1%;S16 F2sN tox cnf=-2%;PMP22 txn cnf=-17%
CCC(=O)N1CCc2cc(Br)cc(S(=O)(=O)N3CCCC(C(=O)NCc4cccc(OC)c4)C3)c21 (configuration not stated)	-3%	14µM*	-8%	-17%	18%	11%	NLuc saturating=-17%;NLuc Km ctr=5%;FLuc ctr PMP22=7%;S16 F2sN tox cnf=-21%;PMP22 txn cnf=-41%
C[C@]12CC[C@@H]3c4ccc(O)cc4CC[C@H]3[C@H]1[C@@H](O)[C@@H](O)[C@H]2O	x	x	15%	9%	x	7%
Cc1c(Cl)cccc1NC(=O)Cn1c(=O)n(Cc2ccco2)c(=O)c2sc3ccccc3c21	-10%	13µM*	-5%	-7%	1%	i	NLuc saturating=-3%;NLuc Km ctr=9%;FLuc ctr PMP22=3%;S16 F2sN tox cnf=-38%;PMP22 txn cnf=15µM*
CNC(=O)[C@H](CC1=CN=C2C=CCC=C12)NC(=O)[C@@H](CC(=O)NO)CC(C)C	x	x	u	-21%	x	-6%
CCOc1cc(C2c3c(oc4ccccc4c3=O)C(=O)N2Cc2ccccc2Cl)ccc1O (configuration not stated)	-6%	u	-11%	-18%	2%	-8%
COc1ccccc1N1CCN(c2ncnc3c2cnn3-c2cc(Cl)ccc2C)CC1	3%	8.4µM*	u	-23%	u	-5%	NLuc saturating=u;NLuc Km ctr=u;FLuc ctr PMP22=3%;S16 F2sN tox cnf=u;PMP22 txn cnf=u
COc1ccc(NC(=O)CSc2oc(-c3cccs3)nc2S(=O)(=O)c2ccc(C)cc2)c(OC)c1	3%	60%	-28%	2%	7%	1%
CC[C@H]1OC(=O)[C@H](C)[C@@H](O[C@H]2C[C@@](C)(OC)[C@@H](O)[C@H](C)O2)[C@H](C)[C@@H](O[C@@H]2O[C@@H](C)C[C@H](N(C)C)[C@@H]2O)[C@](C)(O)C[C@@H](C)C(=O)[C@H](C)[C@@H](O)[C@]1(C)O	x	x	0%	-12%	x	-10%
CCOC(=O)c1[nH]c(C)c(C(=O)NCCc2ccccc2)c1C	-4%	-22%	38%	7.9µM*	-19%	1%
Cc1c(CCOc2ccc(C(=O)O)cc2)c2cc(Cl)ccc2n1C(c1ccccc1)c1ccccc1	x	x	-3%	-12%	x	-5%
CCN1C(=O)c2ccccc2S(=O)c2ccc(C(=O)N3CCN(c4ccc(F)cc4)CC3)cc21 (configuration not stated)	0%	u	-19%	-30%	24%	i
COc1ccc(N2CCN(c3c4c(nc5nncn35)CCC4)CC2)cc1	u	13µM*	u	-52%	-26%	2%	NLuc saturating=u;NLuc Km ctr=0%;FLuc ctr PMP22=-8%;S16 F2sN tox cnf=-8%;PMP22 txn cnf=u
CC(C)NC(=O)c1ccc(-n2c(-c3ccccc3)cc3c2CCCC3)cc1	u	14µM*	15%	-1%	u	1%	NLuc saturating=-2%;NLuc Km ctr=-3%;FLuc ctr PMP22=-1%;S16 F2sN tox cnf=u;PMP22 txn cnf=-23%
COc1ccc(OCc2ccc(-c3nc(C#N)c(NCc4ccccc4)o3)o2)cc1	0%	-38%	24%	6%	-15%	-7%
Cc1ccc(CNC(=O)Cn2c(=O)n(-c3cccc(Cl)c3)c(=O)c3sc4ccccc4c32)cc1	-5%	9.5µM*	-11%	-15%	5%	i	NLuc saturating=-7%;NLuc Km ctr=-3%;FLuc ctr PMP22=-4%;S16 F2sN tox cnf=u;PMP22 txn cnf=u
COc1ccc(NC(=O)Cn2c(=O)n(-c3cccc(C)c3)c(=O)c3c2c2cc(C)ccc2n3C)cc1Cl	-3%	15µM*	-23%	-29%	11%	0%	NLuc saturating=-2%;NLuc Km ctr=2%;FLuc ctr PMP22=2%;S16 F2sN tox cnf=0%;PMP22 txn cnf=u
Cc1ccc(S(=O)(=O)C(CNS(=O)(=O)c2ccc(F)c(C(F)(F)F)c2)c2ccco2)cc1 (configuration not stated)	u	14µM*	-11%	4%	u	5%	NLuc saturating=-1%;NLuc Km ctr=u;FLuc ctr PMP22=4%;S16 F2sN tox cnf=-1%;PMP22 txn cnf=-12%
CCC1CCCCN1CCCNC(=O)c1ccc2c(c1)N(Cc1ccccc1F)C(=O)c1ccccc1S2(=O)=O (configuration not stated)	u	8.9µM*	u	-33%	u	-17%	NLuc saturating=-21%;NLuc Km ctr=4%;FLuc ctr PMP22=-14%;S16 F2sN tox cnf=u;PMP22 txn cnf=u
COc1cc(-c2nc(Cn3nnc(C(=O)Nc4cc(C)cc(C)c4)c3C)c(C)o2)cc(OC)c1OC	-11%	u	u	-35%	5%	i	NLuc saturating=4.8µM*;NLuc Km ctr=3.9µM*;FLuc ctr PMP22=-8%;S16 F2sN tox cnf=-2%;PMP22 txn cnf=u
